# Results from PubChem BioAssay (EPA / NIEHS).
# Several values for one entry are separate records, joined by “and”; a condition that tells them apart may be missing. Equal entries are not always repeated. Results filed as inconclusive are left out. Activity calls are given as the source filed them. How the source made its calls, unless noted: active means hit-call score of the fitted dose curve at least 0.9, where 1 is the maximum; inconclusive means response in the unintended direction; inactive means score below 0.9.
# Legend:
# [1] = CCTE_Shafer_MEA_acute_synchrony_index: CCTE's Neural Acute Assay for Synchrony, Shafer Lab (AID 2284027; active means hit-call score of the fitted dose curve at least 0.9, where 1 is the maximum; inactive means score below 0.9;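 further: network synchrony index of spontaneous spiking in primary rat cortical neurons on MEAs; fitted for loss of signal so actives lower synchrony relative to DMSO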)
# Procedure, shortened: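 Rat cortical cultures, DIV 13/15; spikes detected at 8x rms noise, 300-5000 Hz band-pass. Compound 0.03-40 uM, ≥3 wells; 40-min pre- and post-exposure recordings, 37 C. Readout: % change in synchrony index; loss-of-signal fit vs DMSO.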
# [2] = CCTE_Deisenroth_AIME_96WELL_CTox_Active: Cytotoxicity Assessment (CTOX) in CCTE's 96-well Estrogen Receptor Transactivation Assay with AIME metabolic competence (metabolism positive), Deisenroth Lab (AID 2284028)
# Procedure, shortened: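 Cytotoxicity in VM7Luc4E2 breast cells after 24 h exposure to medium from a 2 h metabolic pre-incubation with induced rat hepatic S9 in alginate microspheres; fluorescent live-cell protease readout, 10-point series 0.002–200 uM, n=4.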
# [3] = CCTE_Deisenroth_AIME_96WELL_CTox_Inactive: Cytotoxicity Assessment (CTOX) in CCTE's 96-well Estrogen Receptor Transactivation Assay without AIME metabolic competence (metabolism negative), Deisenroth Lab (AID 2284029)
# Procedure, shortened: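 Cytotoxicity in VM7Luc4E2 breast cells was scored as loss of fluorescent signal from a live-cell protease substrate 24 h after exposure, using bidirectional curve fitting. Test media came from a 2 h metabolism-negative pre-incubation (alginate-water, no hepatic S9) of compounds at 0.002-200 uM, with at least four replicates.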
# [4] = target: Estrogen receptor (Homo sapiens) (UniProt P03372); test: CCTE_Deisenroth_AIME_384WELL_LUC_Active: CCTE's 384-well Estrogen Receptor Transactivation Assay with AIME metabolic competence (ERTA luciferase; metabolism positive), Deisenroth Lab (AID 2284030)
# Estrogen receptor (Homo sapiens), sequence (P03372 whole entry, looked up): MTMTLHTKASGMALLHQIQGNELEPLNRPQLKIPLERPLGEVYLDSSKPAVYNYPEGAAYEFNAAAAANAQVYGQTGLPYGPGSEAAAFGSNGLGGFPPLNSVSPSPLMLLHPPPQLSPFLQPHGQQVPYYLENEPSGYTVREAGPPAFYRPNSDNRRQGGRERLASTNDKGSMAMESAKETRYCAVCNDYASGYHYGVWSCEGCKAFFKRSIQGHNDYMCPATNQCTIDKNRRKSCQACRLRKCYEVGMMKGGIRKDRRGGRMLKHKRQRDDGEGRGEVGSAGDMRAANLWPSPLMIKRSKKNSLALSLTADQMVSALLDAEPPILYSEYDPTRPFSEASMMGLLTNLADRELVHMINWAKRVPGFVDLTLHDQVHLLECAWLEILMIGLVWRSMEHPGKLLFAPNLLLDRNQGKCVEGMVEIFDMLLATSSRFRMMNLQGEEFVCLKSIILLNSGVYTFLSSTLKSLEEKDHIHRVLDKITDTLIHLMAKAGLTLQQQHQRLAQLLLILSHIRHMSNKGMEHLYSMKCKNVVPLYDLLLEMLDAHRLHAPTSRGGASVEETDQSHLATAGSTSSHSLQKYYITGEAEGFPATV
# Procedure, shortened: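 Test chemicals (10-point series, 0.002 - 200 uM) were preincubated 2 hours with alginate-immobilized phenobarbital/beta-naphthoflavone-induced male Sprague Dawley rat liver S9; conditioned medium then went onto VM7Luc4E2 breast cells for 24 hour. Luciferase gain-of-signal fitted relative to 17beta-estradiol.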
# [5] = target: Estrogen receptor (Homo sapiens) (UniProt P03372); test: CCTE_Deisenroth_AIME_384WELL_LUC_Inactive: CCTE's 384-well Estrogen Receptor Transactivation Assay without AIME metabolic competence (ERTA luciferase; metabolism negative), Deisenroth Lab (AID 2284038);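 further: hits raise estrogen receptor luciferase signal so potencies reflect agonists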
# Procedure, shortened: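 Metabolism-negative mode: AIME lids stamped in alginate-water, no hepatic S9. 2 h chemical incubation → medium onto VM7Luc4E2 ERTA, 24 h. Readout luciferase luminescence; gain-of-signal fit vs 17beta-estradiol. Conc. 0.002 - 200 uM.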
# [6] = CCTE_Deisenroth_AIME_384WELL_CTox_Inactive: Cytotoxicity Assessment (CTOX) in CCTE's 384-well Estrogen Receptor Transactivation Assay without AIME metabolic competence (metabolism negative), Deisenroth Lab (AID 2284039);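 further: cell viability via live-cell protease substrate cleaved to fluorescent probe; cells exposed 24 h to medium preincubated 2 h with alginate-water beads without S9; loss of fluorescence signal means loss of viability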
# Procedure, shortened: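 VM7Luc4E2 cells, metabolism-negative arm: test chemicals (0.002–200 uM, 10 points) pre-incubated 2 h with alginate-water microspheres, then medium transferred to cells for 24 h. Viability read as protease-substrate cleavage to fluorescent probe; loss-of-signal, bidirectional fitting.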
# [7] = target: Estrogen receptor (Homo sapiens) (UniProt P03372); test: CCTE_Deisenroth_AIME_384WELL_LUC_Shift: CCTE's 384-well Estrogen Receptor Transactivation Assay with AIME metabolic competence data shift (ERTA luciferase; difference in metabolism positive and negative), Deisenroth Lab (AID 2284041; active means hit-call score of the fitted dose curve at least 0.9, where 1 is the maximum; inactive means score below 0.9;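 further: shift is response with S9 minus without S9 so positive means metabolism raised ER signal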)
# Procedure, shortened: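 Test chemicals (0.002–200 uM, 10-point) were pre-incubated 2 h with alginate microspheres containing phenobarbital/beta-naphthoflavone-induced male Sprague Dawley rat liver S9 or water, then medium was transferred to VM7Luc4E2 cells for 24 h luciferase readout; shift = S9-positive minus S9-negative normalized response.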
# [8] = CCTE_Deisenroth_AIME_384WELL_CTox_Active: Cytotoxicity Assessment (CTOX) in CCTE's 384-well Estrogen Receptor Transactivation Assay with AIME metabolic competence (metabolism positive), Deisenroth Lab (AID 2284037);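 further: chemicals first conditioned 2 h by alginate-bound induced rat liver S9 before cells; activity means signal loss indicating cell death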
# Procedure, shortened: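 Cytotoxicity in VM7Luc4E2 breast cells, 24 hour, measured as protease-substrate fluorescence loss, after 2-hour metabolic conditioning with induced rat hepatic S9 in alginate microspheres. Concentrations 0.002 - 200 uM, 10 points, bidirectional fitting.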
# [9] = CCTE_Shafer_MEA_dev_per_burst_spike_percent: CCTE's Neural Network Formation Assay for Percent of Spikes in a Burst, Shafer Lab (AID 2284032; active means hit-call score of the fitted dose curve at least 0.9, where 1 is the maximum; inactive means score below 0.9;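 on AC50: fitted as a decrease in burst spike percentage below DMSO baseline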)
# Procedure, shortened: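 Value is trapezoidal AUC over recordings on days 5, 7, 9 and 12 of the well-mean fraction of spikes falling in single-electrode bursts; rat cortical cultures exposed continuously from plating, treatment renewed DIV 5 and 9, fitted downward against DMSO.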
# [10] = CCTE_Shafer_MEA_dev_active_electrodes_number: CCTE's Neural Network Formation Assay for Number of Active Electrodes, Shafer Lab (AID 2284040);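 on AC50: potency for loss of active electrodes versus DMSO so lower counts are hits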
# Procedure, shortened: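 Developing rat cortical networks on MEAs, exposed DIV 0–12. Value is the AUC of active-electrode counts (≥5 spikes/min) from days 5, 7, 9, 12, relative to DMSO.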
smiles,measurement,setting,value
CCC(=C(c1ccc(O)cc1)c1ccc(OCCN(C)C)cc1)c1ccccc1,AC50,[1],20.9 µM (active)
CCCCC(CC)COC(=O)CCCCC(=O)OCC(CC)CCCC (centres undefined),outcome,[2],inactive
same,outcome,[3],inactive
CC(=O)NC1(c2cccc(F)c2)CCN(CC[C@@]2(c3ccc(Cl)c(Cl)c3)CN(c3ccccc3)C(=O)CO2)CC1,AC50,[1],9.53 µM (active)
CN1CCN(c2ccccc2/C=C2\SCCN(c3ccc(Cl)c(Cl)c3)C2=O)CC1,AC50,[1],34 µM (active)
O=c1c(-c2ccc(O)cc2)coc2cc(O)ccc12,AC50,[1],12.2 µM (active)
same,outcome,[2],inactive
CC(C)CCCCCCOC(=O)CCCCC(=O)OCCCCCCC(C)C,outcome,[1],inactive
CC[C@H](c1ccc(O)cc1)[C@@H](CC)c1ccc(O)cc1,outcome,[1],inactive
CCCCCCCCCCCCCCCS(=O)(=O)Oc1ccccc1,outcome,[1],inactive
same,AC50,[4],19.5 µM (active)
same,AC50,[5],9.6 µM (active)
same,outcome,[6],inactive
same,outcome,[7],inactive
CCCOc1sc(C(=O)N2CCC(c3cc(CN)ccc3F)CC2)c(C)c1Br,outcome,[1],inactive
OC1CCC(C2CCCCC2)CC1 (centres undefined),outcome,[1],inactive
NC(=O)N(O)[C@@H]1C=C[C@H](Oc2cccc(Oc3ccc(F)cc3)c2)C1,AC50,[1],10 µM (active)
CCCCCCCCCCCCc1ccccc1S(=O)(=O)O,AC50,[1],33.1 µM (active)
O=C(O)c1ccccc1C(c1ccc(O)cc1)c1ccc(O)cc1,AC50,[1],7.86 µM (active)
same,AC50,[4],123 µM (active)
same,outcome,[8],inactive
same,AC50,[5],98.9 µM (active)
same,outcome,[6],inactive
same,AC50,[7],126 µM (active)
OCCC(F)(F)C(F)(F)C(F)(F)C(F)(F)C(F)(F)C(F)(F)C(F)(F)C(F)(F)F,outcome,[1],inactive
same,outcome,[4],inactive
same,outcome,[9],inactive
same,outcome,[5],inactive
same,outcome,[10],inactive
same,outcome,[7],inactive
O=C(/C=C/c1ccc(O)cc1)CC(=O)/C=C/c1ccc(O)cc1,outcome,[2],inactive
Oc1cc2ccccc2c2ccccc12,outcome,[1],inactive
same,AC50,[8],19 µM (active)
same,AC50,[6],10.3 µM (active)
same,outcome,[7],inactive
Cc1cc(CCN2CCN(c3nsc4ccccc34)CC2)cc2c1NC(=O)CC2(C)C,AC50,[1],33.4 µM (active)
CC(C)(C)c1cc(C(C)(C)C)c(O)c(C(C)(C)C)c1,AC50,[1],0.167 µM (active)
CC#C[C@]1(O)CC[C@H]2[C@@H]3CCC4=CC(=O)CCC4=C3[C@@H](c3ccc(N(C)C)cc3)C[C@@]21C,AC50,[1],16.2 µM (active) and 7.18 µM (active)
same,outcome,[4],inactive
same,AC50,[9],6.81 µM (active) and 22.9 µM (active)
same,outcome,[8],inactive
same,outcome,[5],inactive
same,outcome,[6],inactive
same,AC50,[10],4.73 µM (active) and 17.8 µM (active)
same,outcome,[7],inactive
CN(C)C=O,outcome,[1],inactive
CCCCCCCCCCCCN1CCCC1=O,outcome,[1],inactive
same,AC50,[8],100 µM (active)
same,AC50,[6],57.1 µM (active)
same,outcome,[7],inactive
CN1CCC[C@H]1c1cccnc1,outcome,[1],inactive
same,outcome,[4],inactive
same,outcome,[9],inactive
same,outcome,[8],inactive
same,outcome,[5],inactive
same,outcome,[6],inactive
same,outcome,[10],inactive
same,outcome,[7],inactive
CCc1ccc(CCOc2ccc(CC3SC(=O)NC3=O)cc2)nc1 (centres undefined),outcome,[1],inactive
OCCC(F)(F)C(F)(F)C(F)(F)C(F)(F)C(F)(F)C(F)(F)F,outcome,[4],inactive
same,outcome,[9],inactive
same,outcome,[8],inactive
same,outcome,[5],inactive
same,outcome,[6],inactive
same,outcome,[10],inactive
same,outcome,[7],inactive
c1ccc2c(c1)Cc1ccccc1-2,outcome,[9],inactive
same,outcome,[10],inactive
C[C@@H]1C[C@H]2[C@@H]3CCC4=CC(=O)C=C[C@]4(C)[C@@]3(F)[C@@H](O)C[C@]2(C)[C@@]1(O)C(=O)COP(=O)(O)O,outcome,[8],inactive
same,outcome,[7],inactive
COc1ccc([N+](=O)[O-])cc1N,AC50,[8],100 µM (active)
same,outcome,[5],inactive
same,AC50,[6],100 µM (active)
same,outcome,[7],inactive
Cc1ccc(S(=O)(=O)O)c(C)c1,outcome,[4],inactive
same,outcome,[8],inactive
same,outcome,[5],inactive
same,outcome,[6],inactive
same,outcome,[7],inactive
CCCCCCC(=O)O,outcome,[4],inactive
same,outcome,[5],inactive
same,outcome,[7],inactive
COc1cc(CCC(=O)CC(=O)CCc2ccc(O)c(OC)c2)ccc1O,AC50,[2],150 µM (active)
same,AC50,[3],164 µM (active)
COCC(C)OCC(C)O (centres undefined),outcome,[4],inactive
same,outcome,[8],inactive
same,outcome,[5],inactive
same,outcome,[7],inactive
CC(O)CO (centres undefined),outcome,[9],inactive
same,outcome,[10],inactive
CC(C)(C)c1ccc(O)c(C(C)(C)C)c1,AC50,[2],155 µM (active)
same,AC50,[3],163 µM (active)
same,AC50,[8],171 µM (active)
same,AC50,[6],179 µM (active)
same,AC50,[7],77.6 µM (active)
OC1CCCCC1,outcome,[4],inactive
same,outcome,[8],inactive
same,outcome,[5],inactive
same,outcome,[6],inactive
same,outcome,[7],inactive
CCCCC(CC)COC(=O)CCCCC(=O)OCc1ccccc1 (centres undefined),outcome,[4],inactive
same,outcome,[8],inactive
same,outcome,[5],inactive
same,outcome,[7],inactive
c1ccc2cc3c(ccc4ccccc43)cc2c1,outcome,[2],inactive
same,outcome,[3],inactive
same,AC50,[4],53.8 µM (active)
same,outcome,[9],inactive
same,outcome,[6],inactive
same,outcome,[10],inactive
same,AC50,[7],64.2 µM (active)
C=C(C)C(=O)OCCC(F)(F)C(F)(F)C(F)(F)C(F)(F)C(F)(F)C(F)(F)F,outcome,[9],inactive
same,outcome,[10],inactive
N#C[C@@H]1CC(F)(F)CN1C(=O)CNC1CC2CCC(C1)N2c1ncccn1 (some centres undefined),outcome,[4],inactive
same,outcome,[8],inactive
same,outcome,[5],inactive
same,outcome,[6],inactive
same,outcome,[7],inactive
CCCCOCCO,outcome,[4],inactive
same,outcome,[5],inactive
same,outcome,[6],inactive
same,outcome,[7],inactive
COC(=O)CCCCC(=O)OC,outcome,[4],inactive
same,outcome,[5],inactive
same,outcome,[7],inactive
CCCCCCCC(=O)O,outcome,[8],inactive
same,outcome,[5],inactive
same,outcome,[6],inactive
same,AC50,[7],42.1 µM (active)
CC1=C(/C=C/C(C)=C/C=C/C(C)=C/C(=O)O)C(C)(C)CCC1,AC50,[9],19.6 µM (active)
same,AC50,[10],15 µM (active)
CCCCCCCCC(=O)O,outcome,[4],inactive
same,outcome,[8],inactive
same,outcome,[5],inactive
same,outcome,[6],inactive
same,outcome,[7],inactive
CCN(CC)CCNc1ccc(CNC=O)c2sc3ccc(OC)cc3c(=O)c12,AC50,[8],130 µM (active)
same,AC50,[5],26.2 µM (active)
same,AC50,[6],120 µM (active)
same,AC50,[7],5.72 µM (active)
c1ccc2c(c1)ccc1ccccc12,outcome,[3],inactive
same,outcome,[9],inactive
same,outcome,[10],inactive
CCCCC[C@H](O)CC(=O)CCc1ccc(O)c(OC)c1,outcome,[2],inactive
same,outcome,[3],inactive
ClC1=C(Cl)C(Cl)(Cl)C(Cl)=C1Cl,outcome,[4],inactive
same,outcome,[8],inactive
same,outcome,[5],inactive
same,outcome,[7],inactive
